# In PubChem BioAssay (NCATS):
# Inconclusive results are not listed. Calls of active or inactive are those of the source. The call rests on the fitted dose curve; in most records, active means well fitted cell-killing curve with a large enough effect; inconclusive means small, poorly fitted or top-dose-only effect; inactive means flat fitted curve, though single readings scatter.
# Assay: Cell Viability - LYMP2-019 (AID 973);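 further: cells exposed to compound for 24 h at 37 °C; 0% = DMSO alone and full effect = 92 µM tetraoctylammonium bromide; nearly all actives have a fitted effect of over 55% in size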
# Conditions: LYMP2-019 lymphoblastoid cell line viability; series mostly up to 92.2 µM; activity change, negative = cytotoxicity: at the top concentration
# Source text: NIH Chemical Genomics Center [NCGC]
# NIH Molecular Libraries Screening Centers Network [MLSCN]
# National Institutes of Environmental Health Sciences [NIEHS]
# National Toxicology Program [NTP]
# We have developed a 1536-well cell-based assay for quantitative high throughput screening (qHTS) against a number of cell lines to determine in vitro cytotoxicity of small molecules. This particular assay uses a human lymphoblastoid cell line (LYMP2-019) purchased from Coriell Institute for Medical Research.
# NCGC Assay Protocol Summary:
# The CellTiter-Glo luminescent cell viability assay (Promega) is a homogeneous method to measure the number of viable cells in culture. The end point readout of this assay is based on quantitation of intracellular ATP, an indicator of metabolic activity, using the luciferase reaction. Luciferase catalyzes the oxidation of beetle Luciferin to oxyluciferin and light in the presence of ATP. The luminescent signal is proportional to amount of ATP present.
# Using the CellTiter-Glo luminescent cell viability assay, the amount of cellular ATP was measured in the lymphoblastoid cell line with complete culture medium following compound treatment for 24 hours. The assay was performed in opaque white Kalypsys 1536-well plates. In the screen, tetraoctylammonium bromide was used as positive control. Library compounds were measured for their ability to cause acute toxicity in the cell line, as reflected by a decrease in intracellular ATP levels, in a concentration-dependent manner. […] AC50 values were determined from concentration-response data modeled with the standard Hill equation.
# qHTS protocol for CellTiter Glo lymphoblastoid cellular assay
# [Step] [Parameter] [Value] [Description]
# 1. Reagent; 5 uL; 2500 lymphoblastoid cells/well
# 2. Time; 5 hr; 37 C incubation
# 4. Controls; 23 nL; Tetraoctylammonium bromide 6.4pM to 92 uM
# 5. Time; 24 hr; 37 C incubation
# 6. Reagent; 5 uL; CellTiter Glo reagent
# 7. Time; 30 min; Room Temperature
# 8. Detection; Luminescence; Viewlux plate reader
# Keywords: cell viability, cytotoxicity, lymphoblastoid cell line, luminescence, NTPHTS, NTPHTS_NCGC, NIEHS, DSSTox, MLSMR, MLSCN, NIH Roadmap, qHTS, NCGC
row,Compound,"activity change, negative = cytotoxicity"
1,Cc1cc(=O)[nH]c(=S)[nH]1,-3.6% (inactive)
2,CC(=O)OCC(COC(C)=O)OC(C)=O,-3.64% (inactive)
3,Nc1ccc(S(=O)(=O)c2ccc(N)cc2)cc1,0.046% (inactive)
4,CC(=O)NS(=O)(=O)c1ccc(N)cc1,-4.94% (inactive)
5,Cc1cc(C)nc(NS(=O)(=O)c2ccc(N)cc2)n1,-1.36% (inactive)
6,C=CCNC(N)=S,-7.62% (inactive)
7,COc1ccc(O)cc1,-2.06% (inactive)
8,Cc1c(N(C)C)c(=O)n(-c2ccccc2)n1C,-0.714% (inactive)
9,CCCC(O)C(CC)CO (stereo unspecified),-0.713% (inactive)
10,CCN(CC)C(=O)c1cccc(C)c1,-2.99% (inactive)
11,CC(=O)Nc1ccccc1,-2.24% (inactive)
12,CC(=O)Nc1cccc(O)c1,-3.25% (inactive)
13,CCCCCCCC(=O)OCC(COC(=O)CCCCCCC)OC(=O)CCCCCCC,-5.39% (inactive)
14,CCCCCC(N)=O,-9.99% (inactive)
15,O=C(c1ccccc1)C(O)c1ccccc1 (stereo unspecified),-18.1% (inactive)
16,FC(F)(F)C(Cl)Br (stereo unspecified),-2.59% (inactive)
17,CC(=O)Nc1ccc(C(=O)O)cc1,-5.77% (inactive)
18,O=C1C(c2[nH]c3ccccc3c2O)=Nc2ccccc21,-8.57% (inactive)
19,CCCCOC(=O)c1ccc(N)cc1,0.676% (inactive)
20,O=C(O)CCCCC1CCSS1 (stereo unspecified),-5.94% (inactive)
21,CC1CC(OC(=O)c2ccccc2O)CC(C)(C)C1 (stereo unspecified),2.24% (inactive)
